Screens deposited in PubChem BioAssay by National Center for Advancing Translational Sciences (NCATS).
Compounds with a hit are over-represented: about 0.85% of the library has one in this group of screens.
S-ASM inh: blocks human secretory acid sphingomyelinase; P17405; placental ASM, HMU-PC fluorogenic substrate, 60 min; AID 504937; Potency, µM (titrated, usually from 57.5 µM), without a hit: top-dose activity change, negative = inhibition, usual class: inhibitors; 0.006% of 340,000 active; active = well fitted inhibition curve with a large enough effect; inconclusive = small, poorly fitted or top-dose-only effect; inactive = no such curve, though single readings can be large or run the other way; note: potency is the fitted concentration of half-maximal effect
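Fluorogenic HMU-PC substrate (9 uM final) is turned over by placental ASM in 60 min at 37 C after a 10 min compound preincubation. Reaction ended by alkaline stop (pH 10), with fluorescence read at 386/447 nm.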
Six1-Eya2 inh: Six1/Eya2 interaction inhibition. activity change, % (concentration not given with the values). 0.56% of 360,000 active. AlphaScreen GST-Six1/His-Eya2 binding, biochemical; hits give low values. Q15475+O00167; note: % is set by controls: 0 for no effect and ±100 for the full control effect
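Six1/Eya2 binding was read as AlphaScreen signal after compounds were pinned into GST-Six1 plus His-tagged Eya2 (5X stock 250/500 nM) in pH 8.0 Tris/NaCl/TCEP buffer, beads added, then incubated 1 h, 37 C, dark.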
TSHR antag: blocks TSH signaling through the human TSH receptor. P16473. TSHR-expressing cells, TSH-stimulated cAMP HTRF, 2 h; hits give low values. activity change, negative = inhibition, % at 11.5 µM. 0.2% of 330,000 active. AID 504810;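 active = activity change below a set negative limit, meaning inhibition stronger than a set level, cut at about -70% in these data; inconclusive = activity change between two set negative limits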; note: % is set by controls: 0 for no effect and ±100 for the full control effect
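Freshly harvested TSHR cells receive pin-tooled compound, then EC80 TSH at 4nM final. After 2 hours at 37 deg C, antibody in lysis buffer and cAMP-d2 are added; 30 minutes at ambient temperature precede the HTRF read.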
CtBP-E1A inh: CtBP/E1A binding inhibition | AlphaScreen GST-E1A/His-CtBP binding, 1536-well; hits give low values | activity change, % (concentration not given with the values) | 0.49% of 340,000 active; note: % is set by controls: 0 for no effect and ±100 for the full control effect
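Homogeneous bead-based format: GST-tagged E1A captured on glutathione donor beads, His-tagged CtBP on nickel acceptor beads; compounds precede bead addition by 2 h at 37 °C.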
BCR signal inh: chronic active BCR signaling inhibition; ABC-DLBCL IkBa-CBG/CBR reporter, luminescence ratio, 4 h; Potency, µM (titrated, usually from 46.1 µM), without a hit: at the top dose activity change, negative = inhibition, most hits filed as inhibitors; 0.05% of 340,000 active; AID 493014; active = well fitted inhibition curve with a large enough effect in the signal ratio, with a control signal flat, not every such curve was filed as active; inconclusive = small, poorly fitted or top-dose-only effect, or effect the other way, or a change in a side signal; the % refers to the signal ratio;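 note: potency is the fitted concentration of half-maximal effect; plate controls were basal doxycycline-induced cells for no effect and cells given 10 µM MG132 for full effect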
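TMD8 human ABC-DLBCL cells with doxycycline-inducible IκBα–green luciferase fusion and unfused red luciferase, in 0.5% FBS medium; compounds up to 46 uM, 4 h at 37C. Green/red luminescence ratio, filter-overlap corrected, fitted to concentration-response curves.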
The depositor's hits bear a star; ? = inconclusive; . = no result shown; [ ] = dose if it differs, or a comment. Cut-off read from the data, not from the text of the source, unless noted: active = activity change below about -65%; inconclusive = mostly about -30% to -63%; inactive = weaker than that.

SMILES | S-ASM inh | Six1-Eya2 inh | TSHR antag | CtBP-E1A inh | BCR signal inh
COc1cc2c(cc1OC)C1O[C@](c3ccsc3)(C2)Oc2c1c(=O)oc1ccc(F)cc21 | . | . | . | . | 26%[9.22 µM]
Cc1cc(SCc2cccc([N+](=O)[O-])c2)nc(=O)[nH]1 | -7% | -1 | 2 | . | -10%
Nn1c(SC/C=C/c2ccccc2)nnc1-c1cccnc1 | -2% | 6 | 6 | -1 | -2%
Cc1ccccc1NC(=S)N/N=C/c1ccc(O)cc1O | 39% | -89* | -11 | -97* | ?
CCOC(=O)c1cnn(-c2ccc(C(=O)Nc3cc(OC)c(OC)c(OC)c3)cc2)c1N | . | . | . | . | 0%
COc1cccc(C(=O)Oc2c(CN3CCOCC3)cc(Cl)c3cccnc23)c1 | 0% | -88* | 1 | -91* | ?
O=[N+]([O-])c1ccc(S(=O)(=O)c2ccccc2)nc1 | 4% | -10 | -98* | . | ?
CCCCN(CCCC)CCNC(=O)CN1C(=O)COc2ccc(S(=O)(=O)N3CCC(C)CC3)cc21 | -2% | -1 | -1 | 13 | -5%
O=c1[nH][nH]c2c(N=Cc3ccccc3O)ccc(F)c12 | -9% | ? | -23 | -91* | 9%
Cc1ccc([N+](=O)[O-])cc1N=Nc1c(-c2ccc([N+](=O)[O-])cc2)[nH]n(C(N)=S)c1=O | -5% | -2 | -36 | -11 | ?
Nc1ncnc2c1nc(Sc1ccc(Cl)cc1)n2[C@H]1OC2COP(=O)(O)O[C@@H]2C1O (stereo partly drawn) | . | . | -7 | . | .
COCCCNc1nc(=S)[nH]c2cc(OC)c(OC)cc12 | 6% | -90* | 3 | -95* | 0%
COc1cc2[nH]c(=S)nc(NC3CCCCCC3)c2cc1OC | -22% | -71* | -14 | -67* | -16%
Cc1cc(O)c(C=O)c2c1C(=O)Oc1c(CO)c(O)c3c(c1O2)C(O)OC3=O (stereo not drawn) | -1% | -80* | -47 | -4 | 17%
Cc1ccccc1C(=O)Nc1cccc(C(=O)N/N=C/c2cc(Cl)cc([N+](=O)[O-])c2O)c1 | -21% | ? | 6 | -73* | -26%
CCCC(=O)NC(c1ccc(Cl)cc1Cl)c1ccc2cccnc2c1O (stereo not drawn) | -2% | ? | -15 | -73* | -15%
CC(C)(C)CC(=O)NC1CC(=O)N(c2ccc3c(c2)OCCO3)C1 (stereo not drawn) | . | . | . | . | -12%
Cc1nc(NCCCn2ccnc2)c2ccccc2n1 | -1% | 2 | -3 | 3 | -3%
O=C(N/N=C/c1c(O)ccc2ccccc12)c1ccc(CO)nc1 | -7% | -87* | -7 | -92* | -10%
CCOC(=O)c1cnn(-c2ccc(C(=O)Nc3cccc(C(C)=O)c3)cc2)c1N | . | . | . | . | -5%
O=C1c2ccccc2C(=O)c2c(NCCCN(CCO)CCO)cccc21 | -12% | ? | -21 | -29 | ?
O=C(Cc1csc(N2CCOCC2)n1)N/N=C/c1ccc(O)c(O)c1O | -9% | -73* | -1 | ? | 1%
COc1cccc(/C=N/NC(=O)c2ccncc2)c1OC(=O)c1ccc(Br)cc1 | -16% | ? | -6 | -81* | -18%
c1ccc(-c2ccc(-c3ccccn3)s2)nc1 | 168% | 15 | -11 | 2 | ?
Cc1cc(C)cc(OC(C)C(=O)NCCCn2ccnc2)c1 (stereo not drawn) | 12% | 2 | -104* | 4 | 2%
COc1ccc(-c2cc(-c3ccc(Cl)cc3)c(C#N)c(SCC(=O)O)n2)cc1 | 82% | -2 | -72* | 2 | 10%
COc1ccc(C(=O)N/N=C/c2c(C)[nH]c(=O)[nH]c2=O)cc1 | 8% | ? | 8 | -86* | ?
CC(C)C(=O)NC(c1cccs1)c1cc([N+](=O)[O-])c2cccnc2c1O (stereo not drawn) | -2% | -97* | -20 | -91* | 6%
Cn1c(O)c(N=NC(=O)c2ccccc2O)c2ccccc21 | -1% | -14 | -1 | . | ?
Nc1nc(SCC(=O)Nc2cc(Cl)c(Cl)cc2Cl)n[nH]1 | -1% | -7 | -74* | -5 | ?
